Measured values reported in ChEMBL document CHEMBL3433997, “St. Jude Leishmania screening dataset” (2016).

How the values were obtained:
Assay type in all cases: functional
[1] = target: Solute carrier family 2, facilitated glucose transporter member 1 (Homo sapiens) (UniProt P11166); assay: ST_JUDE_LEISH: Cytotoxicity at 2uM final concentration against transgenic Leishmania Mexicana promastigotes LmGLUT1 that are glucose transport deficient and complemented with the human glucose transporter GLUT1. Activity is measured by DNA content using SYBR green in vitro
Solute carrier family 2, facilitated glucose transporter member 1 (Homo sapiens), sequence (P11166 whole entry): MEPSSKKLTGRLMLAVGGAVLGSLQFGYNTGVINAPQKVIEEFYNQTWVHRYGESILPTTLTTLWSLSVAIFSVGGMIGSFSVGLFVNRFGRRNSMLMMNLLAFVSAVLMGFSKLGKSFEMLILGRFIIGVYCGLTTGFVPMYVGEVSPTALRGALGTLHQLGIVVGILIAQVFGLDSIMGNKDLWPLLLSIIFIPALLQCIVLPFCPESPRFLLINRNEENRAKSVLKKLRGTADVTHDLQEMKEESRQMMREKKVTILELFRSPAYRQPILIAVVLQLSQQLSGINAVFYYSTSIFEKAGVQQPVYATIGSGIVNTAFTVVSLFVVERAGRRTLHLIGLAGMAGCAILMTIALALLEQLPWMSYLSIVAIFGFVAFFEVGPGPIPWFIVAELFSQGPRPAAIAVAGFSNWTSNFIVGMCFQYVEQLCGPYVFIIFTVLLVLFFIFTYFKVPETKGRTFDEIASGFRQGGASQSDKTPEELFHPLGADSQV

[2] = target: Hexose transporter 1 (Plasmodium falciparum) (UniProt O97467); assay: ST_JUDE_LEISH: Cytotoxicity at 2uM final concentration against transgenic Leishmania Mexicana promastigotes LmPfHT that are glucose transport deficient and complemented with the Plasmodium falciparum hexose transporter. Activity is measured by DNA content using SYBR green in vitro
[3] = target: Glucose transporter (Leishmania mexicana) (UniProt O61059); assay: ST_JUDE_LEISH: Cytotoxicity at 2uM final concentration against transgenic Leishmania Mexicana promastigotes LmGT2 that are glucose transport deficient and complemented with the L. Mexicana glucose transporter 2. Activity is measured by DNA content using SYBR green in vitro

SMILES | inhibition [1] | inhibition [2] | inhibition [3]
Cc1[nH]c2ccccc2c1CC1CCN(CC2CCN(C(=O)/C=C/c3ccc(Cl)c(Cl)c3)CC2)CC1 | 0.92% | 1.33% | 1.79%
CN(C)c1ccc(/N=C2/N/C(=N/c3ccc(N(C)C)cc3)c3ccccc32)cc1 | 4.81% | 6.38% | 3.25%
COCc1nc(N)nc(N)c1-c1ccc(Cl)c(Cl)c1 | -0.03% | 0.2% | 0.08%
CCNc1cc(C)nc(Nc2ccc(C)cc2)n1 | 25.8% | 7.92% | 5.86%
Cc1cnc2ccc(NS(=O)(=O)c3ccc4c(Cl)cccc4c3)cc2c1N1CCNCC1 | 1.16% | 1.37% | 1.37%
CCc1c(CCNCCCCCCNC(C)Cc2ccc3c(c2CC)OCO3)ccc(OC)c1OC (stereo unspecified) | 4.49% | 3.47% | 1.99%
O=C1OC(c2ccccc2)(c2ccccn2)CN1C1CCN(Cc2cccn2-c2ccc(Cl)cc2)CC1 (stereo unspecified) | 2.2% | 1.43% | -0.08%
Cn1c(Nc2cc(C(C)(C)C)on2)nc2cc(Nc3ccnc(Nc4ccc(CS(C)(=O)=O)cc4)n3)ccc21 | 1.46% | 1.48% | 2.34%
O=C(NCCN1CCCCC1)c1ccc(CNC(=O)c2ccc(O)c(-c3ccc(Cl)c(Cl)c3)c2)cc1 | 0.15% | 0.04% | -0.59%
Cc1ccc2[nH]c3c(NCCN(C)C)ncnc3c2c1 | 0.53% | 1.24% | -0.07%
CCCc1ccc(NC(=O)c2cccc(CN3CCCN(Cc4cccc(O)c4)CC3)c2)cc1 | -0.09% | 2.34% | 0.71%
COc1ccc2nccc(NC(=O)C3CCC(NCc4ccc5c(c4)NC(=O)CS5)CC3)c2c1 (stereo unspecified) | 4.42% | 2.96% | 0.5%
